High-throughput results deposited in PubChem by National Center for Advancing Translational Sciences (NCATS).
An excerpt weighted towards active compounds, which were near 8% of everything screened.
SARS PLpro yeast: SARS-CoV PLP inhibition in yeast; S. cerevisiae expressing SARS-CoV PLpro, growth rescue; Potency, µM (top dose mostly 32.9 µM), actives largely listed as activators; actives 0.19% (n = 330,000); AID 485353; calls by dose curve; note: nearly all actives have a fitted effect of over 55% in size
MARV entry inh: Marburg virus entry inhibition; Potency, µM (titrated, usually from 37.8 µM), usual class: inhibitors; Marburg virus pseudotyped entry inhibition, cell reporter; actives 1.8% (n = 300,000); calls by dose curve; tested in HEK293 cells
Lassa entry inh: blocks Lassa virus binding to or entry into cells. Lassa virus pseudotype entry inhibition, cell reporter. Potency, µM (top dose mostly 37.9 µM), usual class: inhibitors. actives 1.2% (n = 300,000); calls by dose curve; tested in HEK293 cells; note: nearly all actives have a fitted effect of over 50% in size
FMDV antiviral: antivirals against foot and mouth disease virus; FMDV antiviral cell-based qHTS; Potency, µM (doses to about 57.9 µM), actives largely listed as inhibitors; actives 1.2% (n = 410,000); calls by dose curve; tested in HEK293T cells; note: read-out not given here; nearly all actives have a fitted effect of over 45% in size
HCMV inh: human cytomegalovirus inhibition; HFF cells, HCMV-luciferase reporter, 72 h; hits give low values; activity change, negative = inhibition, % at 57.5 µM; actives 4.5% (n = 410,000); in the data active = activity change below about -60%; inconclusive = no clear call, values can overlap the other calls; inactive = above about -39%
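Cell-based, HFFs, 1000 cells/well, 16 h 37C; cpds in DMSO + HCMV-luc, MOI 1 PFU/cell; 72 h 37C; OneGlo luminescence after 5 min RT; norm. to buffer vs Salinomycin 10uM.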
HCV inhibitor: inhibitors of hepatitis C virus infection; actives 3.4% (n = 340,000); AID 651820; Huh7.5.1 HCVcc-Cre infection, luciferase reporter, 44 h; Potency, µM (top dose mostly 41.8 µM), most hits filed as inhibitors; active = well fitted inhibition curve with a large enough effect; inconclusive = small, poorly fitted or top-dose-only effect, or another doubt; inactive = no such curve, though single readings can be large or run the other way
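Cells (1,000/well) were plated 4 h before compound, then infected with HCVcc-Cre virus (~0.5 moi). After 44 h further culture, infection was read as luciferase luminescence following a 15 min substrate incubation at room temperature.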
A number is an active result; i = inactive; ? = inconclusive; nt = not tested or not shown; [ ] = remark or other dose.

SMILES	SARS PLpro yeast	MARV entry inh	Lassa entry inh	FMDV antiviral	HCMV inh	HCV inhibitor
Cc1cc2oc(=O)cc(CN(C)Cc3ccccc3)c2cc1C(C)C	i	?	i	i	i	8.9µM
CCCCCCN1C[C@@H](n2cc(C3CC3)nn2)[C@H](O)C[C@H]1c1ccccc1	nt	nt	i	nt	nt	nt
Cc1nc2nc(C)c(CCC(=O)NCc3cccc(Cl)c3)c(C)n2n1	nt	i	i	i	i	nt
CCc1nn2c(=O)cc(COC(=O)C(CC)c3ccccc3)nc2s1 (stereo not given)	nt	nt	i	?	i	nt
c1ccc(-c2ccccc2-c2nc(-c3cccnc3)no2)cc1	i	?	i	i	i	11.2µM
Cn1cnc([N+](=O)[O-])c1Sc1nc2ccccc2[nH]1	i	i	?	?	i	i
CCC(CO)Oc1cc(NCc2cc(C)cc(C)c2)c2ncn(C(C)C)c2c1 (stereo not given)	i	nt	nt	i	i	1.58µM
CCCS(=O)(=O)NCCc1sc2nc(-c3ccc(F)cc3)nn2c1C	nt	nt	i	i	-71	nt
C=CCn1c(O)c(C(C)=Nc2ccc(N(CC)CC)cc2)c(=O)[nH]c1=O	i	i	?	?	i	?
CN(C)S(=O)(=O)c1cccc(N=C2SCCN2Cc2ccccc2)c1	i	?	?	?	i	10µM
CC(C)(C)OC(=O)N(Cc1ccccc1)Cc1ccc(OCc2cccc(NC(=O)C3CC3)c2)cc1	nt	nt	nt	14.1µM	?	?
CCOc1ccc(-c2nc(C#N)c(NCC3CCCO3)o2)cc1 (stereo not given)	i	i	i	i	i	i
CCOC(=O)c1nn(-c2ccccc2C)c(=O)cc1OCC(=O)Nc1cccc(OC)c1	i	nt	nt	?	i	i
COc1ccc(CNS(=O)(=O)c2ccc(C3CNC(=O)C3)cc2)cc1 (stereo not given)	i	i	i	nt	i	3.2µM
O=C1N/C(=C/c2ccc(Br)s2)C(=O)N1c1ccccc1	i	?	?	i	-62.0	i
Cc1ccccc1-n1c(SCC(=O)Nc2ccccc2)nc2nc3c(cc2c1=O)CCCC3	i	?	i	i	-80	?
O=C(CN1CCN(Cc2ccc(Cl)cc2)C1=O)NCCCN1CCOCC1	i	nt	nt	i	i	i
Cc1ccc2c(c1)nnn2C1CCN(CC(=O)N2c3ccccc3CC2C)CC1 (stereo not given)	i	i	i	?	-76	i
O=C(COc1ccc(Cl)cc1Cl)Nc1ccccc1F	nt	i	7.1µM	i	i	i
CCOc1ccc(-c2cc3nc(C4CCN(C(=O)OC(C)(C)C)CC4)c(C(=O)Nc4ccc(C)cc4C)cn3n2)cc1	nt	?	?	i	i	nt
N#Cc1nc(-c2ccccc2Cl)oc1NCC1CCCO1 (stereo not given)	i	nt	nt	i	i	12.6µM
COC(=O)[C@@]12C[C@@H](CC(=O)N3CCOCC3)C(=O)N(Cc3ccco3)C1=CCC(C)(C)C2	nt	nt	nt	i	i	nt
CCCCN(C)C(=O)c1cc2cc3ccc(OC)cc3nc2s1	i	10µM	?	i	i	11µM
COc1ccc(Nc2nnc(-c3ccc(C)c(S(=O)(=O)N4CCN(C)CC4)c3)c3ccccc23)cc1	nt	i	i	i	-99	nt
Cc1nn(C)c2c1c(-c1ccccc1)cc(=O)n2C(C)C(=O)NCc1ccc(F)cc1 (stereo not given)	nt	nt	?	i	i	nt
SMILES	SARS PLpro yeast	MARV entry inh	Lassa entry inh	FMDV antiviral	HCMV inh	HCV inhibitor
Cc1cc(C)c(S(=O)(=O)NCCc2sc3nc(-c4ccc(F)cc4)nn3c2C)c(C)c1	nt	nt	i	i	-60	nt
O=C(NCCCN1CCOCC1)c1onc(CSc2ccccc2)c1C(=O)NCCCN1CCOCC1	nt	nt	nt	i	-68	i
CCCC(=O)NC1=C(Cl)C(=O)c2ccccc2C1=O	nt	?	?	?	?	3.16µM
Cc1nc(Nc2nc(CSc3nc4ccccc4[nH]3)cc(=O)[nH]2)nc2ccccc12	i	13µM	?	?	-103	?
COc1ccccc1NC(=O)COc1ccc(/C=N/NC(=O)CSCc2cc(C)cc(C)c2)cc1	i	?	i	?	i	i
COC(=O)c1ccccc1NC(=O)CCCS(=O)(=O)c1nc(-c2ccccc2OC)cc(C(F)(F)F)n1	nt	i	i	i	i	nt
CC(C)CC(OC(=O)c1ccco1)C(=O)NC1CCCC1 (stereo not given)	i	i	i	i	i	i
Cc1csc2ncnc(N3CCN(C(=O)Nc4ccc(OC(F)(F)F)cc4)CC3)c12	i	nt	nt	17.8µM	-63.6	7.94µM
COc1cc(C(=O)NCc2ccc3c(c2)CCN3C(=O)c2ccc(Cl)cc2)cc(OC)c1OC	nt	nt	i	?	i	nt
COc1ccc([C@@H]2C(C#N)=C(C)NC3=C2C(=O)c2ccccc23)cc1	nt	i	nt	nt	nt	nt
O=C(c1ccc2c(=O)n(Cc3ccccc3)c(=S)[nH]c2c1)N1CCCC1	i	?	i	i	?	i
CN1CCN(C2CCN(Cc3ccc(O)c4ncccc34)CC2)CC1	?	nt	nt	i	i	nt
COC(=O)C[C@@H]1CC[C@H](NC(=O)Nc2cccc(F)c2)[C@@H](CO)O1	nt	nt	nt	i	i	nt
CC1(C)N=C(SCC(=O)Nc2ccc(Cl)cc2)C(c2ccc(Cl)cc2)=N1	i	i	i	22.4µM	i	12.6µM
Cc1c(C(=O)NCc2ccccc2C(F)(F)F)sc(=O)n1Cc1ccc2ccccc2c1	nt	nt	nt	i	-71	nt
Cc1ccc(NC(=O)CSc2nc(-c3ccc(F)cc3)cc(C(F)(F)F)c2C#N)cc1	nt	?	i	i	i	nt
O=C(Nc1ccc(F)cc1)Nc1cc(OCC(F)(F)F)cc(OCC(F)(F)F)c1	i	8.91µM	18.4µM	i	-101.3	?
C[C@H](NC(=O)[C@H]1N2C(=O)c3ccccc3C2SC1(C)C)C(=O)N1CCCCC1 (stereo not given in full)	i	nt	nt	i	i	i
Cc1ccc(OCC(=O)Nc2c(C)nn(-c3ccccc3)c2C)c(Br)c1	i	i	i	39.8µM	i	?
CCCCn1c(O)c(C(CC)=Nc2ccc(OCC)cc2)c(=O)[nH]c1=O	i	i	0.326µM	?	i	?
CCOC(=O)[C@]12Cc3ccccc3[C@H]1N(CCC(=O)OC)C(=O)c1ccccc12	nt	nt	nt	?	-97.8	nt
Cc1[nH]n(-c2ccc([N+](=O)[O-])cc2)c(=O)c1C=NCC1CCCO1 (stereo not given)	i	i	i	i	i	i
CN(C)c1ccc(/C=C/c2ccc3ccccc3n2)cc1	i	nt	nt	6.31µM	nt	?
CCOC(=O)c1cccc(NC(=O)CSc2ncc3c(n2)-c2ccc(Cl)cc2N(Cc2ccccc2)S3(=O)=O)c1	nt	nt	i	i	i	nt
Cc1cc(C)c(S(=O)(=O)N2Cc3ccccc3-n3nncc3C2)c(C)c1	nt	nt	nt	22µM	?	nt
SMILES	SARS PLpro yeast	MARV entry inh	Lassa entry inh	FMDV antiviral	HCMV inh	HCV inhibitor
CCOc1ccccc1Nc1ccc2cc(S(=O)(=O)N3CCCCC3)ccc2n1	nt	nt	?	i	i	nt
CCOC(=O)c1ccc(S(=O)(=O)N2CCN(CC(O)COc3cccc(C(C)=O)c3)CC2)cc1 (stereo not given)	i	i	i	i	i	i
O=C(O)c1ccc(OCCOc2ccccc2)cc1	i	nt	nt	i	i	i
NCCn1cc(-c2cc(Cl)c(N)c(Cl)c2)ncc1=O	nt	nt	nt	nt	i	nt
COc1cccc(CN2CCOc3ccc(C(O)c4cccnc4)cc3C2)c1 (stereo not given)	nt	nt	nt	i	nt	nt
Nc1ccccc1C(=O)CC(N)C(=O)O (stereo not given)	nt	nt	nt	i	nt	nt
O=C(c1ccc2c3n(nc2c1)-c1ccc(Cl)cc1CO3)N1CCCCC1	i	nt	nt	i	i	i
COc1cccc(CC(=O)Nc2ccc3nc(Nc4cccc(C(F)(F)F)c4)cc(C)c3c2)c1	nt	nt	i	?	-72	nt
